CtBP-E1A blk: qHTS Assay for Inhibitors of the CtBP/E1A Interaction. AlphaScreen GST-E1A/His-CtBP binding, 1536-well; hits give low values. activity change, % (no concentration beside the values). actives 0.49% (n = 340,000); in the data active = activity change below about -65%; inconclusive = mostly about -30% to -63%; note: % is set by controls: 0 for no effect and ±100 for the full control effect
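AlphaScreen with 125 nM GST-E1A and 125 nM His-CtBP (5X stocks) in Tris pH 8.0, 300 mM NaCl, BSA, Tween 20, TCEP. Compounds preincubated 2 h at 37 deg C, then glutathione donor/nickel acceptor beads added for 1 h at 37 deg C in dark.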
Six1-Eya2 inh: qHTS Assay for Inhibitors of the Six1/Eya2 Interaction | Homeobox protein SIX1 (Homo sapiens) + Protein phosphatase EYA2 (Homo sapiens), … | AlphaScreen GST-Six1/His-Eya2 binding, biochemical; hits give low values | activity change, % (concentration not given with the values) | actives 0.56% (n = 360,000) | AID 651725, 2012; in the data active = activity change below about -65%; inconclusive = mostly about -30% to -63%; note: % is set by controls: 0 for no effect and ±100 for the full control effect
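AlphaScreen with GST-Six1 and His-Eya2 (5X mix: 250 nM and 500 nM), glutathione donor and nickel acceptor beads; buffer 50 mM Tris pH 8.0, 300 mM NaCl, 1 mM TCEP; 1 h at 37 C in the dark.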
HP1b binding inh: HTS for Inhibitors of HP1-beta Chromodomain Interactions with Methylated Histone Tails; Potency, µM (titrated, usually from 114 µM), for inactives: top-dose activity change, negative = inhibition, most hits filed as inhibitors; Chromobox protein homolog 1 (Homo sapiens), P83916; actives 0.56% (n = 390,000); AlphaScreen HP1-beta / biotin-H3K9me3 peptide binding; note: potency is the fitted concentration of half-maximal effect; nearly all actives have a fitted effect of over 70% in size
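HP1-beta protein (50 nM final) preincubated 30 min at room temperature with biotinylated H3(1-18)K9me3 peptide (50 nM) in PBS pH 7.4, 0.01% Tween-20, then compound added for 30 min. AlphaScreen streptavidin donor/nickel chelate acceptor beads (10 ug/mL final), 30 min dark, luminescence read.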
G9a inh: qHTS Assay for Inhibitors of Histone Lysine Methyltransferase G9a; G9a H3K9 monomethylation, AlphaScreen, 2 h; Histone-lysine N-methyltransferase EHMT2 (Homo sapiens), Q96KQ7; Potency, µM (highest dose often 102 µM), inactives show top-dose activity, negative = inhibition, actives largely listed as inhibitors; actives 8.8% (n = 350,000); note: potency is the fitted concentration of half-maximal effect; % is set by controls: 0 for no effect and ±100 for the full control effect; nearly all actives have a fitted effect of over 75% in size
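Signal arises when biotinylated H3K9 peptide, once monomethylated, bridges streptavidin donor and antibody-captured acceptor beads. Enzyme at 20 nM was preincubated 15 min with test compounds; peptide 500 nM and SAM 20 uM then reacted for 2 h.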
JMJD2A Tudor inh: qHTS Assay for Inhibitors of JMJD2A-Tudor Domain; Lysine-specific demethylase 4A (Homo sapiens), O75164; AlphaScreen JMJD2A-Tudor / H3K4me3 peptide binding; actives 4.4% (n = 390,000); Potency, µM (series often up to 114 µM), without a hit: top-dose activity change, negative = inhibition, hits mostly inhibitors; note: potency is the fitted concentration of half-maximal effect; % is set by controls: 0 for no effect and ±100 for the full control effect; nearly all actives have a fitted effect of over 50% in size
BAZ2B inh: qHTS Assay for Inhibitors of BAZ2B; AID 504333, 2011; Bromodomain adjacent to zinc finger domain protein 2B (Homo sapiens), Q9UIF8; actives 4.4% (n = 360,000); AlphaScreen BAZ2B-H3K14Ac peptide displacement; Potency, µM (series often up to 114 µM), for the others: at the top dose activity change, negative = inhibition, hits mostly inhibitors; note: potency is the fitted concentration of half-maximal effect; % is set by controls: 0 for no effect and ±100 for the full control effect; nearly all actives have a fitted effect of over 60% in size
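BAZ2B 50 nM plus b-H3(5-23)K14Ac 50 nM, PBS pH 7.4/0.01% Tween-20, 30 min RT; compound added (max 110 uM), 30 min RT; streptavidin donor/Ni-chelate acceptor beads 10 ug/mL final, 20 min dark; AlphaScreen read.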
* hit, by the source's call; ? = inconclusive; / = no result given; ! = not active in a repeat; [ ] = remark or other dose. Rows were chosen to be rich in hits. Some 10% of all compounds tested hit in one or more screens of this group. Unless noted, calls come from the whole dose curve; as a rule, active = well fitted inhibition curve with a large enough effect; inconclusive = small, poorly fitted or top-dose-only effect; inactive = no such curve, though single readings can be large or run the other way.

SMILES	CtBP-E1A blk	Six1-Eya2 inh	HP1b binding inh	G9a inh	JMJD2A Tudor inh	BAZ2B inh
COc1ccc(-c2nc3ccccc3o2)cc1NC(=O)COc1ccc(C(C)(C)C)cc1	/	/	44.7%	-37.5%[59 µM]	-14.1%	1.5%
CN(C(=S)NC1=CCS(=O)(=O)C1)C1CCCCC1	-2.6	-0.3	32.2%	10µM*	-4.5%	-0.2%
N=c1n(CCN2CCCCC2)c2ccccc2n1CC(O)c1ccc(Cl)c(Cl)c1 (centres undefined)	-13.6	-7.3	25.3%	17.8µM*	?	-9.6%
CCOC(=O)c1cccc(NC(=O)c2ccc3c(Cl)c4c(nc3c2)CCC4)c1	/	/	13.7%	-18.7%[59 µM]	-7.9%	-32.5%
O=[N+]([O-])c1ccc(Cl)c(S(=O)(=O)Nc2cccc(-c3ccc(N4CCCC4)nn3)c2)c1	-14.1	-29.2	0.9%	39.8µM*	-33.8%	?
O=C(CCS(=O)(=O)c1ccc(Br)cc1)N1CCN(c2ccc(Cl)cc2)CC1	11.0	0.5	23.3%	10.8%[59 µM]	-12.9%	3.3%
COc1cccc(-c2cc(=O)c3cc(NC(=O)c4ccc(N(C)C)cc4)ccc3[nH]2)c1	-27.9	-7.6	24.2%	31.6µM*	-12.6%	79.4µM*
Cc1ccc(S(=O)(=O)C(CNC(=O)C(=O)NCCc2ccc(F)cc2)c2cccs2)cc1 (centres undefined)	/	/	25.5%	4.6%[59 µM]	-0.3%	0.0%
CCc1ccc(S(=O)(=O)c2nnn3c2nc(N2CCCC(C)C2)c2cc(Cl)ccc23)cc1 (centres undefined)	/	/	52.6%	7.7%[59 µM]	5.1%	8.1%
COCC(C)NCc1ccc(OC)c(Br)c1 (centres undefined)	0.6	2.4	?	?	17.8µM*	50.1µM*
C[C@](N)(Cc1ccc(O)c(O)c1)C(=O)O	1.8	-27.7	?	0.447µM*!	20µM*	15.8µM*
CCOc1ccc(C(=O)Nc2ccc(-c3nc4ccccc4[nH]3)cc2)cc1[N+](=O)[O-]	-7.9	-12.7	60.8%	6.0%[59 µM]	79.4µM*	-25.2%
COc1cn(CC(=O)Nc2cccc(C)c2)c(CN2CCCCC2)cc1=O	/	/	23.6%	0.7%[59 µM]	1.3%	0.0%
CC1([N+](=O)[O-])COC(c2cccc3ccccc23)OC1 (centres undefined)	10.2	7.9	26.7%	/	8.9%	/
O=C1CC(=O)Nc2cc(S(=O)(=O)N3CCOc4ccc(Cl)cc43)ccc2N1	-1.5	7.6	9.8%	2.0%	?	-26.6%
Brc1ccccc1OCCN1CCCC1	-2.3	2.1	79.4µM*	/	20µM*	/
O=C1c2ccccc2C(=O)N1Cc1ccncc1	/	/	/	/	-12.9%	/
COc1cccc(C(=O)N2CCN(Cc3ccc4c(c3)OCO4)CC2)c1OC	-1.3	-1.8	-36.4%	?	7.94µM*	79.4µM*
COCCNC(=S)Nc1ccc2[nH]c(=O)[nH]c2c1	/	2.0	-2.1%	17.8µM*	-9.5%	-22.1%
COCCn1c(C)nnc1SCC(=O)NNC(=O)c1ccc(Cl)cc1	7.6	2.5	20.0%	50.1µM*	4.3%	0.4%
CC1=NN(C(N)=S)C(=O)C1N=Nc1c(Br)cc(Br)cc1Br (centres undefined)	-18.3	-10.1	-18.1%	0.0%[0.501 µM]	56.2µM*	28.2µM*
COC(=O)c1ccccc1NC(=O)CCc1c(C)nc2c(c(C)nn2-c2ccccc2)c1C	/	/	74.3%	36.6%[59 µM]	-10.1%	2.4%
CCN1CCN(c2oc(-c3ccccc3)nc2S(=O)(=O)c2ccc(C)cc2)CC1	-4.7	-27.7	-20.2%	39.8µM*	?	50.1µM*
COc1ccc(NC(=O)C2CC(c3ccccc3O)=NO2)cc1OC (centres undefined)	-2.1	-7.1	32.1%	44.7µM*	-11.7%	2.8%
CS(=O)(=O)c1ccc(C(=O)N2CC(=O)Nc3ccccc32)cc1	-1.2	-1.1	25.1%	50.1µM*	3.1%	-3.8%
SMILES	CtBP-E1A blk	Six1-Eya2 inh	HP1b binding inh	G9a inh	JMJD2A Tudor inh	BAZ2B inh
Cc1ccc(S(=O)(=O)CCC(=O)c2cccc([N+](=O)[O-])c2)cc1	-0.8	-20.0	44.7µM*	1.41µM*	28.2µM*	-27.5%
O=C(CN1C(=O)C2CCCCC2C1=O)Nc1ccccc1N1CCCC1 (centres undefined)	-16.4	-0.2	23.7%	?	-19.7%	-0.5%
COc1ccc(C2=NOC(C(=O)Nc3ccc4c(c3)OCO4)C2)cc1OC (centres undefined)	0.1	-3.7	16.9%	50.1µM*	-26.4%	/
O=C(c1ccco1)N1CCN(C(=O)c2ccc(-c3cccc(C(F)(F)F)c3)o2)CC1	-1.1	-1.9	4.8%	6.7%[0.501 µM]	-24.5%	?
O=C1OC(c2cccs2)=N/C1=C\c1ccc(-c2cccc(Cl)c2)o1	-24.6	-17.5	7.6%	35.5µM*	-29.1%	?
CCCCCCC(=O)N(O)C1CC(=O)N(c2ccc(Br)cc2)C1=O (centres undefined)	-2.6	-1.2	-64.8%	0.631µM*	25.1µM*	-9.8%
COc1ccc2sc(N(CCN(C)C)C(=O)c3cc(Cl)sc3Cl)nc2c1	1.9	-8.6	7.5%	?	-33.7%	/
CCOC(=O)c1nn(-c2ccc(C)cc2)cc1C(=O)c1ccccc1	1.3	19.1	65.7%	?	53.7%	41.4%
O=C(c1ccco1)N1CCn2cccc2C1c1ccccc1 (centres undefined)	-22.4	-15.8	70.8µM*	?	50.1µM*	35.5µM*
COc1ccc(-c2csc(NCc3ccco3)n2)cc1C	-12.6	-24.3	?	?	?	44.7µM*
CC1S/C(=N/N=C2CCC(C(C)(C)C)CC2)NC1=O (centres undefined)	9.1	1.7	25.6%	44.8%[59 µM]	-22.0%	56.2µM*
Clc1ccc(-c2ccc(CNCC3CCCO3)o2)cc1 (centres undefined)	-1.1	-15.3	-4.3%	-38.1%	-26.4%	-33.5%
O=C1C(C=NCCCn2ccnc2)=C(O)c2ccccc21	-0.5	-7.6	33.9%	/	-33.3%	/
COc1cccc2c(=O)c(SC(F)(F)C(F)C(F)(F)F)c(C)[nH]c12 (centres undefined)	-8.2	-1.7	12.4%	?	-5.3%	-0.7%
CCC1CCCCN1C(=O)CNCC1CCCO1 (centres undefined)	7.2	-0.3	-23.7%	17.8µM*	-7.4%[11.4 µM]	-38.7%
CC[n+]1ccccc1/C=C/Nc1ccccc1	/	2.5	37.9%	44.7µM*	-12.4%	-6.0%
C/C(=N\N=C(N)N)c1ccc(Cl)c(Cl)c1	18.1	6.5	-11.5%	50.1µM*	-18.2%	-12.1%
CCn1cc(C(=O)O)c(=O)c2cc(F)c(N3CCN(C(=S)NC(=O)c4ccc(Br)cc4)CC3)cc21	?	-2.7	-4.8%	6.8%	-14.3%[11.4 µM]	31.6µM*
Cc1ccc(-c2nc3sc(CCNS(=O)(=O)c4cc(F)ccc4F)c(C)n3n2)cc1	/	/	41.2%	3.0%[59 µM]	-10.4%	3.0%
Cc1cccc(OCC(=O)O/N=C(\N)Cc2ccc([N+](=O)[O-])cc2)c1	/	11.6	39.8%	35.5µM*	-13.3%	3.8%

High-throughput results from PubChem BioAssay.
